Results reported in PubChem BioAssay (NCI).
About 83,000 compounds went through this panel and 20% of them were active in at least one assay; those are over-represented in the sample as a whole.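 Activity criterion: percent growth below 10, measured after cells in 96-well plates were exposed to a single compound concentration for 48 hours.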 Calls of active or inactive are those of the source.

test system: HL-60(TB) leukemia; experiment: NCI-60 one-dose screen, 48 h (100 = growth as untreated, 0 = no growth, -100 = all killed); settings: 10 µM unless noted

Question: With `COc1ccc(-c2cc(-c3cccnc3)nc3sc4c(Cl)nnnc4c23)cc1OC` as the compound, how does the growth read?
Answer: Its growth is 85.4% (inactive).

Question: With `CCOC(=O)c1cn2ncnc(Oc3ccc(NC(=O)NCCN(CC)CC)c(Cl)c3)c2c1C` as the compound, how does the growth read?
Answer: The growth was 100% (inactive).

Question: How did the growth turn out when `CSc1nc2ccc(C)cc2cc1/C=C1/C=C(c2ccccc2)NC1=O` was run?
Answer: Its growth is 87.4% (inactive).

Question: How did the growth turn out when `[2H]C1([2H])NC([2H])([2H])C([2H])([2H])N(c2ccc(Nc3ncc4cc(C(=O)N(C)C)n(C5CCCC5)c4n3)nc2)C1([2H])[2H]` was run?
Answer: The growth was 22.7% (inactive).

Question: For `N#CC(=S)Nc1ccc(Cl)c(Cl)c1`, which growth is on record?
Answer: The growth was 8.99% (active).

Question: For `Cc1ccc(S(=O)(=O)NC(=O)NCCSSCCNC(=O)NS(=O)(=O)c2ccc(C)cc2)cc1`, which growth is on record?
Answer: The growth was 102% (inactive).

Question: Which growth does the source give for `COc1ccc(C(=O)C[C@]2(O)C(=O)Nc3c(Cl)ccc(Cl)c32)cc1` here?
Answer: The growth was -6.62% (active).

Question: `O=C(Nc1ccc(F)cc1)c1cc2ccccc2cc1O` was tested. Which growth did it give?
Answer: The growth was 71.2% (inactive).

Question: How did the growth turn out when `Cc1c(C(=O)NCCC(=O)NO)sc2ncnc(Nc3ccc(F)c(Cl)c3)c12` was run?
Answer: The growth was 103% (inactive).

Question: Which growth does the source give for `CN(C)Cc1cc(C(C)(C)C)cc(Br)c1O` here?
Answer: Its growth is 123% (inactive).

Question: With `CC1=C2[C@@H](CC1)[C@]1(C)O[C@@](C(C)C)(C[C@H]1OC(=O)[C@H](C)O)[C@H]2OC(=O)/C=C/c1ccccc1` as the compound, how does the growth read?
Answer: Its growth is 89.1% (inactive).

Question: For `Cc1cc(N)c(S(=O)(=O)O)c(N)c1`, which growth is on record?
Answer: Its growth is 98.9% (inactive).

Question: `CC(=O)CC/C=C(\C)[C@H](O)[C@H](C)C(=O)O[C@H]1C[C@H](C)C=C2C=C[C@@]3(C)O[C@@H](O)CC(=O)[C@]3(C)[C@H]21` was tested. Which growth did it give?
Answer: The growth was -21.3% (active).

Question: Which growth does the source give for `CCOC(=O)/C(C#N)=C\c1c[nH]c2ccccc12` here?
Answer: Its growth is 104% (inactive).

Question: For `Nc1ncc(-c2ccc(C(F)(F)F)cc2)c(NC2CCCCCC2)n1`, which growth is on record?
Answer: The growth was 16.8% (inactive).

Question: For `O=C(/C=C/c1cccc(O)c1)c1ccccc1O`, which growth is on record?
Answer: Its growth is 66% (inactive).

Question: Which growth does the source give for `COC(=O)CCc1c(/C=C2\N=C(c3ccc[nH]3)C=C2OC)[nH]c(C)c1C(=O)OCc1ccccc1` here?
Answer: The growth was -14.3% (active).

Question: With `CCOC(=O)c1c(O)c2cc(-c3ccccc3)nc(OCC)c2c(=O)n1C` as the compound, how does the growth read?
Answer: Its growth is 156% (inactive).

Question: `CNC(=O)c1cc(Cn2nc(C)c(NC(=O)Nc3ccc(Cl)c(C(F)(F)F)c3)c2C)ccn1` was tested. Which growth did it give?
Answer: The growth was 103% (inactive).

Question: For `[2H]c1nc(Nc2ncc(F)c(-c3cc(F)c4nc(C)n(C(C)C)c4c3)n2)c([2H])c([2H])c1CN1CCN(CC)CC1`, which growth is on record?
Answer: Its growth is 24.6% (inactive).

Question: With `CC(=O)Oc1cc(C)c(OC(C)=O)c(C)c1C` as the compound, how does the growth read?
Answer: Its growth is 101% (inactive).

Question: `O=C1Nc2ccc(F)cc2/C1=N/c1nnc(Sc2ccccc2)s1` was tested. Which growth did it give?
Answer: Its growth is 49.6% (inactive).

Question: With `COc1ccc(/C=N\Nc2nc(SCCC(C)C)nc(-c3ccc(OC)cc3)c2C#N)cc1` as the compound, how does the growth read?
Answer: The growth was 34% (inactive).

Question: How did the growth turn out when `COc1ccc(COc2cc3oc(=O)c4cc(C(C)O)ccc4c3cc2OC)cc1` (stereo not given) was run?
Answer: Its growth is 73.1% (inactive).

Question: `COc1cc(/C=C/C(=O)c2c(C)n([O-])c3cc(C)c(C)cc3[n+]2=O)cc(OC)c1OC` was tested. Which growth did it give?
Answer: Its growth is 32.9% (inactive).

Question: Which growth does the source give for `CC(C)(C)n1cc(-c2ccnc(NCCCNS(=O)(=O)c3ccc(C(F)(F)F)cc3)c2)c(-c2cccc(O)c2)n1` here?
Answer: Its growth is -24.5% (active).

Question: How did the growth turn out when `Cc1ccc(Cc2ccc(C)cc2)cc1` was run?
Answer: Its growth is 95.9% (inactive).

Question: Which growth does the source give for `C=C1C(=O)O[C@H]2[C@H]1CC/C(COC(=O)/C=C/c1c[nH]c3ccccc13)=C\CC[C@@]1(C)O[C@@H]21` here?
Answer: The growth was -18.7% (active).

Question: With `CN(C)CCCN(c1nc(C(Cl)(Cl)Cl)ns1)c1nc(C(Cl)(Cl)Cl)ns1` as the compound, how does the growth read?
Answer: The growth was 24.4% (inactive).

Question: How did the growth turn out when `C[C@@H]1C[C@H]2C(=O)O[C@@H](C)[C@H](NC(=O)[C@H](Cc3cc(F)cc(F)c3)NC(=O)Nc3ccc(C4CC4)cc3F)C(=O)N3CCC[C@H]3C(=O)N3CCCC[C@H]3C(=O)N[C@@H](C)C(=O)N2C1` was run?
Answer: Its growth is 20.9% (inactive).

Question: `N#Cc1ccc(/C=C/c2cn(-c3ccccc3)nc2-c2cccc([N+](=O)[O-])c2)cc1` was tested. Which growth did it give?
Answer: Its growth is 82.4% (inactive).

Question: `CCc1ccc(-c2nc(SCC(=O)NC3CCCCC3)n[nH]2)cc1` was tested. Which growth did it give?
Answer: The growth was 56.3% (inactive).

Question: `CCOCC(=O)C(C#N)c1ccc(Cl)c(Cl)c1` (stereo not given) was tested. Which growth did it give?
Answer: Its growth is 102% (inactive).

Question: `Nc1c(C(=O)Nc2cccc(Cl)c2)sc2ncc(Br)cc12` was tested. Which growth did it give?
Answer: Its growth is 108% (inactive).

Question: `CCCCCCCCN(CCCCCCCC)CCCCCCCCCN1CCCc2cc(OC)ccc21` was tested. Which growth did it give?
Answer: The growth was 89.6% (inactive).

Question: With `CC1=CC(=NC(=O)CBr)C=C/C1=N\S(=O)(=O)c1ccccc1` as the compound, how does the growth read?
Answer: Its growth is 67.2% (inactive).

Question: Which growth does the source give for `Cc1nc2ccccc2c(/C=C/c2ccccc2)c1C(=O)/C=C/c1ccc(C(F)(F)F)cc1` here?
Answer: The growth was -26.9% (active).

Question: Which growth does the source give for `CC#Cc1nc(Nc2cc(C)[nH]n2)c2ccccc2n1` here?
Answer: Its growth is 4.13% [100 µM] (active).

Question: How did the growth turn out when `Cn1ccnc1C(=O)/C=C/c1ccc(CC(=O)Nc2ccc(Cl)cc2)cc1` was run?
Answer: The growth was 5.24% (active).

Question: For `COc1ccc(NC(=O)c2ccc(C(F)(F)F)nc2Nc2ccc(Cl)cc2C)cc1Cl`, which growth is on record?
Answer: The growth was 4.78% (active).
